# Measured values taken from PubChem BioAssay (NCI).
# About 79,000 compounds went through this panel and 15% of them were active in at least one assay; those are over-represented in the sample as a whole. Active and inactive are the calls of the source. Cut-off read from the data, not from the text of the source: active = growth inhibition above about 70%; inactive = the rest.
# Assay: NCI Yeast Anticancer Drug Screen. Data for the cln2 rad14 strain (AID 165);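 note: 0% = growth equal to vehicle treated cultures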
# Details: S. cerevisiae cln2 rad14 strain, at 50.0 µM, hits give high values
# Method in brief: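 Growth of compound-exposed yeast (cln2 rad14 genotype) measured and expressed as inhibition relative to vehicle.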
row,Compound,growth inhibition
1,CCOC(=O)CN(C)C#N,-5.3% (inactive)
2,O=CNC1(c2ccccc2)CCCCC1,16.4% (inactive)
3,Cc1nn(C(=O)c2ccncc2)c2c1C(c1ccccc1[N+](=O)[O-])SC(N)=N2 (stereo not given),26.1% (inactive)
4,NC(=O)c1[nH]nc(C2OC(CO)C(O)C2O)c1O (stereo not given),-0.05% (inactive)
5,CC(C)c1ccc2c(c1)CCC1C(C)(C)[C@@H](O)CC[C@]21C (stereo not given in full),19.4% (inactive)
6,NC(=O)c1ccc[n+](-c2ccc([N+](=O)[O-])cc2[N+](=O)[O-])c1,39.8% (inactive)
7,CCSC(=S)S(=O)(=O)c1ccc(C)cc1,90.5% (active)
8,NC(=O)c1ccc2c(c1)-c1nc-2nc2[n-]c(nc3nc(nc4[n-]c(n1)c1ccc(C(N)=O)cc41)-c1ccc(C(N)=O)cc1-3)c1ccc(C(N)=O)cc21.[Co+2],29.2% (inactive)
9,Cc1cc(O)c2c(c1)C(=O)c1c(-c3ccc(O)c4c3C(=O)c3c(O)c(C)cc(O)c3C4=O)ccc(O)c1C2=O,9.05% (inactive)
10,CNC(=O)OCc1c(COC(=O)NC)c(C)n(-c2ccccc2)c1C,-0.35% (inactive)
11,CCOC(=O)Nc1cc(Cl)c2nnn(C(=O)OCC)c2n1,90.7% (active)
12,C=C1N(c2cc(OC)c(OC)c(OC)c2)C(=O)OC12CCCCC2,38.7% (inactive)
13,CCOC(=O)C(C(=O)OCC)C(=O)C(C)(C)C,11.2% (inactive)
14,CN(C)c1ccc(/C=N\NC(=S)NCCCN2CCN(CCCNC(=S)N/N=C/c3ccc(N(C)C)cc3)CC2)cc1,17.6% (inactive)
15,Cc1c(Cl)ccc([N+](=O)[O-])c1Cl,18.3% (inactive)
16,CS(=O)(=O)OCCCCOS(=O)(=O)CF,-14.2% (inactive)
17,O.O.[Cl][Pt+2][Cl].[NH-]CC1(C[NH-])CCCCC1,18.5% (inactive)
18,COc1ccc2c(c1)CCN1CCc3ccccc3CC21 (stereo not given),45.9% (inactive)
19,CC12CCC[C@@](C)(C(=O)OC3OC(CO)C(O)C(O)C3O)[C@H]1CCC13CC4CC(OC4(CO)[C@H]1O)[C@@H]23 (stereo not given in full),-18.8% (inactive)
20,O=C1CN(c2cccc(C(F)(F)F)c2)C(=O)CN1CCN1CC(=O)N(c2cccc(C(F)(F)F)c2)CC1=O,-6.45% (inactive)

row,Compound,growth inhibition
1,CN(c1ccc(Br)cc1)c1nc(N)nc(N)c1N=O,-98.6% (inactive)
2,CCOC(=O)C(NC(=O)OC(C)(C)C)C(=O)OCC,-28.9% (inactive)
3,NC(=S)N/N=C/c1ccccc1S(=O)(=O)O,-16.2% (inactive)
4,CNC(=O)c1ccccc1S(=O)Cc1ccc(Br)cc1 (stereo not given),8.35% (inactive)
5,OCC1OC(n2cnc3c(NCc4ccccc4)ncnc32)C(O)C1O (stereo not given),-44.2% (inactive)
6,Cn1c(-c2ccc(/C=N/N=C(N)N)cc2)c[n+]2ccccc12,0.8% (inactive)
7,O=C(Cc1ccccc1)NC(=O)Nc1ccccc1,-0.15% (inactive)
8,O=c1[nH]c2c(Br)cccc2c2ccccc12,-30.9% (inactive)
9,Cc1c(Cl)cccc1NC(=O)Sc1ccc(C(C)(C)C)cc1,19.1% (inactive)
10,O=C1c2ccccc2C(=O)c2c1nnn2-c1ccccc1,-4.45% (inactive)
11,COC(=O)c1cc(C)c2c3ccccc3n(C)c2c1C(=O)OC,-1.5% (inactive)
12,Oc1cccc(CCc2ccccn2)c1,-24.3% (inactive)
13,O=C(c1ccccc1)c1cc[n+]([O-])cc1,-16.9% (inactive)
14,C#CCn1cnc2c1c(=O)n(C)c(=O)n2C,-0.8% (inactive)
15,O=C(O)C(O)C(O)C(O)C(O)C(O)CO.[NH-]C1CCCCC1[NH-].[Pt+2] (stereo not given),7.4% (inactive)
16,CC(=O)/C=C1\N(C)c2ccccc2C1(C)C,-8.55% (inactive)
17,COC(=O)c1c2cccccc-2c(C(=O)OC)c1N,-24.8% (inactive)
18,CC[N+](C)(CC)c1cccc(OC(=O)N2CCCCC2)c1,0.2% (inactive)
19,Cc1cc2c(=O)c(C(=O)O)c[nH]c2cc1-n1cccc1,15.7% (inactive)
20,O=C1c2ccccc2C(=O)N1C/C(Cl)=C/Cl,-3.65% (inactive)

# Assay: NCI Yeast Anticancer Drug Screen. Data for the bub3 strain (AID 167)
# Details: S. cerevisiae bub3 mutant strain, at 50.0 µM, hits give high values
# Method in brief: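 Screening used yeast with an engineered genetic alteration affecting cell cycle control. Compound-exposed cultures were compared with vehicle cultures, and reduced growth was taken as inhibition.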
row,Compound,growth inhibition
1,CCOC(=O)CN(C)C#N,-31.6% (inactive)
2,O=CNC1(c2ccccc2)CCCCC1,4.6% (inactive)
3,Cc1nn(C(=O)c2ccncc2)c2c1C(c1ccccc1[N+](=O)[O-])SC(N)=N2 (stereo not given),43.6% (inactive)
4,NC(=O)c1[nH]nc(C2OC(CO)C(O)C2O)c1O (stereo not given),-22.9% (inactive)
5,CC(C)c1ccc2c(c1)CCC1C(C)(C)[C@@H](O)CC[C@]21C (stereo not given in full),-32.6% (inactive)
6,NC(=O)c1ccc[n+](-c2ccc([N+](=O)[O-])cc2[N+](=O)[O-])c1,17.3% (inactive)
7,CCSC(=S)S(=O)(=O)c1ccc(C)cc1,84.2% (active)
8,NC(=O)c1ccc2c(c1)-c1nc-2nc2[n-]c(nc3nc(nc4[n-]c(n1)c1ccc(C(N)=O)cc41)-c1ccc(C(N)=O)cc1-3)c1ccc(C(N)=O)cc21.[Co+2],35% (inactive)
9,Cc1cc(O)c2c(c1)C(=O)c1c(-c3ccc(O)c4c3C(=O)c3c(O)c(C)cc(O)c3C4=O)ccc(O)c1C2=O,-26.8% (inactive)
10,CNC(=O)OCc1c(COC(=O)NC)c(C)n(-c2ccccc2)c1C,-3.95% (inactive)
11,CCOC(=O)Nc1cc(Cl)c2nnn(C(=O)OCC)c2n1,96.7% (active)
12,C=C1N(c2cc(OC)c(OC)c(OC)c2)C(=O)OC12CCCCC2,-0.3% (inactive)
13,CCOC(=O)C(C(=O)OCC)C(=O)C(C)(C)C,30.5% (inactive)
14,CN(C)c1ccc(/C=N\NC(=S)NCCCN2CCN(CCCNC(=S)N/N=C/c3ccc(N(C)C)cc3)CC2)cc1,1.5% (inactive)
15,Cc1c(Cl)ccc([N+](=O)[O-])c1Cl,14.8% (inactive)
16,CS(=O)(=O)OCCCCOS(=O)(=O)CF,-8.7% (inactive)
17,O.O.[Cl][Pt+2][Cl].[NH-]CC1(C[NH-])CCCCC1,8.75% (inactive)
18,COc1ccc2c(c1)CCN1CCc3ccccc3CC21 (stereo not given),53.4% (inactive)
19,CC12CCC[C@@](C)(C(=O)OC3OC(CO)C(O)C(O)C3O)[C@H]1CCC13CC4CC(OC4(CO)[C@H]1O)[C@@H]23 (stereo not given in full),-20.7% (inactive)
20,O=C1CN(c2cccc(C(F)(F)F)c2)C(=O)CN1CCN1CC(=O)N(c2cccc(C(F)(F)F)c2)CC1=O,-14.1% (inactive)

row,Compound,growth inhibition
1,CN(c1ccc(Br)cc1)c1nc(N)nc(N)c1N=O,5.2% (inactive)
2,CCOC(=O)C(NC(=O)OC(C)(C)C)C(=O)OCC,2.6% (inactive)
3,NC(=S)N/N=C/c1ccccc1S(=O)(=O)O,0.05% (inactive)
4,CNC(=O)c1ccccc1S(=O)Cc1ccc(Br)cc1 (stereo not given),22.7% (inactive)
5,OCC1OC(n2cnc3c(NCc4ccccc4)ncnc32)C(O)C1O (stereo not given),11.6% (inactive)
6,Cn1c(-c2ccc(/C=N/N=C(N)N)cc2)c[n+]2ccccc12,-3.85% (inactive)
7,O=C(Cc1ccccc1)NC(=O)Nc1ccccc1,-3.1% (inactive)
8,O=c1[nH]c2c(Br)cccc2c2ccccc12,-14.5% (inactive)
9,Cc1c(Cl)cccc1NC(=O)Sc1ccc(C(C)(C)C)cc1,11.4% (inactive)
10,O=C1c2ccccc2C(=O)c2c1nnn2-c1ccccc1,17.2% (inactive)
11,COC(=O)c1cc(C)c2c3ccccc3n(C)c2c1C(=O)OC,-9.9% (inactive)
12,Oc1cccc(CCc2ccccn2)c1,-3.85% (inactive)
13,O=C(c1ccccc1)c1cc[n+]([O-])cc1,-8.7% (inactive)
14,C#CCn1cnc2c1c(=O)n(C)c(=O)n2C,-11.7% (inactive)
15,O=C(O)C(O)C(O)C(O)C(O)C(O)CO.[NH-]C1CCCCC1[NH-].[Pt+2] (stereo not given),6.15% (inactive)
16,CC(=O)/C=C1\N(C)c2ccccc2C1(C)C,-2.9% (inactive)
17,COC(=O)c1c2cccccc-2c(C(=O)OC)c1N,36% (inactive)
18,CC[N+](C)(CC)c1cccc(OC(=O)N2CCCCC2)c1,-4.75% (inactive)
19,Cc1cc2c(=O)c(C(=O)O)c[nH]c2cc1-n1cccc1,36.3% (inactive)
20,O=C1c2ccccc2C(=O)N1C/C(Cl)=C/Cl,8.75% (inactive)
